Laboratory results: the supplement of paper PMC7393113
± gives the standard deviation of the averaged measurements.

System: iBMDM (immortalised mouse bone-marrow-derived macrophages), LPS-stimulated
Assay: mitochondrial superoxide (MitoSOX fluorescence) fold increase over unstimulated control; higher = more LPS-induced mitochondrial ROS (less inhibition)
Conditions: inhibitor concentration: 500 nM, LPS: 100 ng/ml
Procedure, shortened: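 Immortalised mouse bone-marrow-derived macrophages were seeded in triplicate in black 96-well plates and moved to phenol-red-free 1% FCS/DMEM for 20 h. They were pretreated 30 min with kinase inhibitors (500 nM), loaded with 1 μM MitoSox for 10 min, then given LPS (100 ng/ml). Fluorescence (excitation/emission 510/580 nm, ClarioStar plate reader) was read every 60 min for 4 h. Mitochondrial superoxide is fold induction over untreated control macrophages, averaged over three replicates.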

| Structure (SMILES) | mitochondrial superoxide (time after LPS: 1 h) | mitochondrial superoxide (time after LPS: 2 h) | mitochondrial superoxide (time after LPS: 4 h) |
| --- | --- | --- | --- |
| COc1cc2c(Nc3ccc(NC(=O)c4ccccc4)cc3)ncnc2cc1OCCCN1CCOCC1 | 1.34 ± 0.06 | 1.44 ± 0.069 | 1.52 ± 0.037 |
| Cn1cnc2c(F)c(Nc3ccc(Br)cc3Cl)c(C(=O)NOCCO)cc21 [Selumetinib (AZD6244)] | 1.45 ± 0.037 | 1.51 ± 0.031 | 1.61 ± 0.081 |
| CC(C)(C)c1cnc(CSc2cnc(NC(=O)C3CCNCC3)s2)o1 | 1.32 ± 0.035 | 1.43 ± 0.017 | 1.5 ± 0.14 |
| Cn1c(Nc2ccc(C(F)(F)F)cc2)nc2cc(Oc3ccnc(-c4ncc(C(F)(F)F)[nH]4)c3)ccc21 | 1.13 ± 0.08 | 1.2 ± 0.097 | 1.33 ± 0.066 |
| CNC(=O)c1cccc(-c2ccc3c(N4CCOC[C@@H]4C)nc(N4CCOC[C@@H]4C)nc3n2)c1 | 1.18 ± 0.058 | 1.46 ± 0.074 | 1.66 ± 0.1 |
| N#CC(=C(/N)Sc1ccccc1N)/C(C#N)=C(\N)Sc1ccccc1N | 1.36 ± 0.043 | 1.4 ± 0.048 | 1.45 ± 0.047 |
| NC1(C(=O)N[C@@H](CCO)c2ccc(Cl)cc2)CCN(c2ncnc3[nH]ccc23)CC1 | 1.38 ± 0.024 | 1.54 ± 0.046 | 1.61 ± 0.029 |
